Experimental data: PubChem BioAssay AID1508623 (National Center for Advancing Translational Sciences (NCATS), 2021)
Out of some 48,000 compounds screened, about 450 (0.94%) were called active. Inconclusive results (about 19%) are left out. This excerpt belongs to a sample that is enriched for actives. Values without a mark were called inactive. Calls come from the whole dose curve; as a rule, active = well fitted inhibition curve with a large enough effect; inconclusive = small, poorly fitted or top-dose-only effect; inactive = no such curve, though single readings can be large or run the other way.

Assay: Primary qHTS for Identification of Small Molecule Inhibitors of Huntingtin Promoter Activity; note: nearly all actives have a fitted effect of over 50% in size
Details: HEK293 HTT promoter firefly luciferase reporter (activity 0% = vehicle and -100% = no light), 24 h; series mostly up to 57.5 µM; activity change, negative = inhibition: at the top concentration
Text: Assay Provider: Russell L. Margolis M.D.
Department Neurology, Johns Hopkins University School of Medicine, Baltimore, MD
Huntington's Disease (HD) is a neurodegenerative disorder caused by a CAG repeat expansion in exon 1 of huntingtin (HTT). While there are currently no disease-modifying treatments for HD, recent efforts have focused on development of nucleotide-based therapeutics to lower HTT expression. As an alternative to siRNA or oligonucleotide methods, we hypothesized that suppression of HTT expression might be accomplished by small molecules that either (1) directly decrease HTT expression by suppressing HTT promoter activity or (2) indirectly decrease HTT expression by increasing the promoter activity of HTT-AS, the gene antisense to HTT that appears to inhibit expression of HTT.
We developed and employed a high throughput screen for modifiers of HTT and HTT-AS promoter activity using luminescent reporter HEK293 cells; of the 52,041 compounds tested, we identified 898 replicable hits. We used a rigorous stepwise approach to assess compound toxicity and the capacity of the compounds to specifically lower huntingtin protein in 5 different cell lines, including HEK293 cells, HD lymphoblastoid cells, mouse primary neurons, HD iPSCs differentiated into cortical-like neurons, and HD hESCs. We found no compounds which were able to lower huntingtin without lowering cell viability in all assays, though the potential efficacy of a few compounds at non-toxic doses could not be excluded.
SEQUENCE No. (1, 2, 3, etc.); […] (e.g., Cells, Incubation, Reagent, etc.); VALUE and DESCRIPTION.
1; Reagent; 4 uL; 2,500 Hek293 luciferase reporter cells per wells
3; Compound; 23 nL; Control inhibitor / compound library
5; Reagent; 2.5 uL; Firefly Luc reagent; Dual-Glo Luciferase Reporter Assay System (Promega)
6; Time; 10 min; room temperature incubation
7; Detection; Luminescence; FLuc
NOTES (numbers refer to sequence above)
1; High-throughput screening, measuring luminescence from a Hek293 luciferase reporter, was performed in 1,536 well white-walled tissue-culture treated plates. 2,500 cells were plated in 4 µL of Opti-MEM per well using a Multidrop Combi Reagent Dispenser (ThermoFisher).
2; Assay plates were cultured for 24 hours.
3; Control inhibitor (PTC124; final concentration of 50 uM) and compound library (at final concentrations of 460 nM - 57.5 uM) were added to the assay plate using the Kalypsis Pintool Robotic System equipped with 1536 pinheads.
4; Cells were then incubated for 24 hours at 37 degrees C prior to luminescence measurements.
5; In all cases, luminescence was measured using the Dual-Glo Luciferase Reporter Assay System (Promega) following the manufacturer's instructions.
6; Room temperature incubation.
7; Luminescence signal was obtained using the PerkinElmer ViewLux plate reader. Results were normalized to vehicle control (0% activity) and zero RLU (-100% activity).
Potency is the fitted concentration of half-maximal effect.

Structure (SMILES)	activity change, negative = inhibition	Potency
O=C(CCCn1c(=O)c2cccn2c2cccnc21)NCc1ccc(F)cc1	8.1%	–
CC1CCN(c2nc3ccc(C(=O)N4CCN(c5ccccc5)CC4)cc3s2)CC1	–	1.12 µM (active)
CCOc1ccc2oc(=O)cc(CN3CCN(C(=O)c4ccc(F)cc4)CC3)c2c1	-21.1%	–
O=C(NCc1ccc(F)cc1)c1ccc2nc(N3CCCCC3)sc2c1	–	8.91 µM (active)
O=C(COc1ccccc1)NCc1ccc2c(c1)CCN2C(=O)c1ccc(F)cc1	-29.6%	–
COc1ccc(S(=O)(=O)NCc2cccn2Cc2cccc(C)c2)cc1	0%	–
CC(C)c1ccc(NC(=O)c2cc(S(=O)(=O)N3CCc4ccccc4C3)ccc2F)cc1	-20%	–
Cc1ccc(SCC(=O)Nc2ccc3oc(-c4ccccc4F)nc3c2)cc1	0%	–
CCC1CN(S(=O)(=O)c2cc(-c3cc(C)no3)ccc2C)c2cc(C)ccc2O1 (stereo unspecified)	-13.3%	–
CCC(Sc1nnc(-c2ccc(OC)cc2)c(-c2ccc(OC)cc2)n1)C(=O)NC1CCCCC1 (stereo unspecified)	5.07%	–
COc1cccc(Nc2nc3ccccc3c3nncn23)c1	-14.9%	–
CCCn1c(NCc2ccc(N(CC)CC)cc2)nc2ccccc21	-20.8%	–
CCN1CCN(c2ncnc3c2cnn3-c2ccc(C)c(C)c2)CC1	-8.96%	–
Cc1ccc(-c2nn(CCC(=O)Nc3ccc(Cl)c(Cl)c3)c(=O)c3ccccc23)cc1	-9.37%	–
CCOC(=O)c1c(C)[nH]c(CCC(=O)NCCCN2CCN(c3cccc(Cl)c3)CC2)c1C	-29.4%	–
COc1ccc(CCNS(=O)(=O)c2cc(-c3cc(C)no3)ccc2C)cc1OC	-17.2%	–
COc1ccc(NC(=O)CCCN2C(=O)CCn3nc(-c4cn(C)c5ccccc45)cc32)cc1OC	0%	–
COc1ccc2c(c1)c(=O)c(S(=O)(=O)c1ccc(F)cc1)cn2CC(=O)Nc1ccc(C)cc1C	-9.64%	–
Cn1c(SCC(=O)N2CCCc3ccccc32)ncc(C(=O)Nc2ccc(F)cc2)c1=O	-4.61%	–
Cc1ccc(CSc2nc3cccnc3n2Cc2ccc(C(=O)NC3CC3)cc2)cc1	9.61%	–
Cc1ccc2nc(NC(=O)c3nc(SCc4ccccc4F)ncc3Cl)sc2c1	-12.5%	–

Structure (SMILES)	activity change, negative = inhibition	Potency
CS(=O)(=O)c1ccc(-c2nnc(NC(=O)c3ccc4c(c3)OCCO4)o2)cc1	-5.72%	–
CCCCNc1ccc(-c2nc(-c3ccncc3)no2)cc1[N+](=O)[O-]	0.996%	–
CCOc1ccccc1NC(=O)CN1CCN(S(=O)(=O)c2ccc(Br)cc2)CC1	-13.4%	–
Cc1c(CCNC(=O)c2ccc(C(F)(F)F)cc2)sc2nc(-c3ccc(F)cc3)nn12	4.17%	–
COc1ccc(Nc2ncc(C(=O)Nc3cc(C)ccc3OC)c3ccccc23)cc1	-18.3%	–
COc1ccc(Cl)cc1N(C)C(=O)c1cc2c(=O)oc3ccc(C)cc3c2s1	-0.88%	–
CCOc1ccc(NC(=O)C(=O)NCCc2csc3nc(-c4ccccc4F)nn23)cc1	-5.73%	–
Cc1nc2nc(SCC(=O)NC3CCC(C)CC3)nn2c(C)c1Cc1ccccc1Cl (stereo unspecified)	2.74%	–
COc1ccc(-c2noc(-c3ccc(N4CCN(c5ccccc5)CC4)c([N+](=O)[O-])c3)n2)cc1OC	-7.68%	–
COc1cc(NS(=O)(=O)c2ccc3c(c2)OCC(C(=O)N2CCCC2)O3)cc(OC)c1 (stereo unspecified)	–	14.1 µM (active)
Cc1ccc(-n2nnnc2CNC(=O)c2ccccc2C)cc1C	1.21%	–
COc1ccc(Cn2ccc3nc(C)c(C(=O)Nc4ccc(C)c(F)c4)cc3c2=O)cc1	-9.53%	–
COC(=O)c1ccccc1NC(=O)c1ccc2c(=O)n3c(nc2c1)CCCCC3	10.1%	–
Cc1ccc(Cl)cc1-n1ncc2c(N3CCC(C(N)=O)CC3)ncnc21	-30.7%	–
O=S(=O)(c1ccc(Br)cc1)c1nnn2c1nc(N1CCOCC1)c1sccc12	7.1%	–
COc1ccccc1NC(=O)c1cc(C2CC2)nc2c1c(C)nn2-c1ccc(C)cc1	-10.5%	–
Cc1ccc(-n2cnc3cc(C(=O)NCCC4=CCCCC4)ccc32)cc1Cl	-5.68%	–
CCOc1cc(-c2nnc(SCC(=O)NC3CCCCC3)nc2-c2ccc(OC)c(OCC)c2)ccc1OC	-8.07%	–
CC(=O)Nc1ccc(S(=O)(=O)N2CCN(c3ccccc3)CC2)cc1	-26.9%	–
CC(=O)c1sc(N2C(=O)c3oc4ccccc4c(=O)c3C2c2ccc(C)cc2)nc1C (stereo unspecified)	-13.5% [at 11.5 µM]	–
CCOC(=O)c1cc2c(=O)n3ccccc3nc2n(CC2CCCO2)c1=NC(=O)c1ccc(C(C)(C)C)cc1 (stereo unspecified)	-8.51%	–

Structure (SMILES)	activity change, negative = inhibition	Potency
O=C(Nc1cc(C(F)(F)F)ccc1Cl)c1nc2ccccc2nc1N1CCCCC1	-3.65%	–
COc1ccc(OCCn2cc(C(=O)C3CCCCC3)c3ccccc32)cc1	-27.6%	–
CCOC(=O)c1ccc(NC(=O)Cn2c(=O)cc(C)c3c(C)nn(-c4cccc(F)c4)c32)cc1	-8.8%	–
COc1ccc(NC(=O)c2ccc3nc(CCc4ccccc4)oc3c2)c(OC)c1	36.9%	–
CC(C)CC(=O)NCC(c1ccc2c(c1)OCO2)N1CCN(c2ccc(F)cc2)CC1 (stereo unspecified)	-14.9%	–
CSc1ncc(C(=O)NCc2ccccc2Cl)c(C(F)(F)F)n1	-7.35%	–
Cc1ccc(CCNC(=O)c2ccc(CNS(=O)(=O)c3ccc(C)cc3)cc2)cc1	-5.53%	–
Cc1cc2c(cc1S(=O)(=O)CCC(=O)NCc1ccccc1)OCC(=O)N2	-5.35%	–
CCOc1ccc(OCC)c(Nc2nc3ccccc3n3nnnc23)c1	-15.9%	–
Cc1ccc(C)n1-c1nnc(N2CCC(C(=O)NCc3ccccc3Cl)CC2)s1	-11.2%	–
CCN(C(=O)Cn1c(=O)nc(-c2ccccc2)c2cc(Cl)ccc21)c1cccc(C)c1	-4.22%	–
CCN(CC)CCNC(=O)CN1N=C(c2ccc(OC)cc2)CCC1=O	-8.91%	–
O=c1n(Cc2cccc(C(F)(F)F)c2)c2ccccc2c2nc(-c3ccccc3)nn12	-9.87%	–
Fc1ccc(C(Nc2ccc(Cl)c(C(F)(F)F)c2)c2nnc(-c3ccccc3)o2)cc1 (stereo unspecified)	-35.9%	–
Cc1cccc(C)c1NC(=O)c1ccc(N)cc1	2.97%	–
N#Cc1ccc(-c2cccs2)nc1SCc1ccc(Br)cc1	12.7%	–
CCc1ccc(NC(=O)CN2CCSc3ccc(S(=O)(=O)N4CCCC4)cc32)cc1	–	31.6 µM (active)
COc1ccc(S(=O)(=O)N2CCCCC2)cc1C(=O)NC1CCS(=O)(=O)C1 (stereo unspecified)	-15.4%	–
Cc1cc(OCC(=O)NCC2(N(C)C)CCCCC2)cc(C)c1Cl	-5.14%	–
